# Laboratory results taken from PubChem BioAssay (NCI).
# The panel holds about 83,000 compounds, 20% with a hit somewhere; the sample as a whole holds those more often.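 In brief: 96-well plates, 48 h treatment, single concentration, percent growth endpoint.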 A number with no mark means an inactive call. Calls of active or inactive are those of the source. Rule for the calls: active = growth percent below 10; inactive = the rest.
# How the values were obtained:
# Assay in all cases: NCI-60 one-dose screen, 48 h (100 = growth as untreated, 0 = no growth, -100 = all killed)
# Details in all cases: 10 µM unless noted
# SR leukemia = system: SR leukemia
# RPMI-8226 leukemia = system: RPMI-8226 leukemia
# OVCAR-8 ovarian = system: OVCAR-8 ovarian
# OVCAR-5 ovarian = system: OVCAR-5 ovarian
# OVCAR-4 ovarian = system: OVCAR-4 ovarian
# SK-OV-3 ovarian = system: SK-OV-3 ovarian
# IGROV1 ovarian = system: IGROV1 ovarian
# OVCAR-3 ovarian = system: OVCAR-3 ovarian
# HS 578T breast = system: HS 578T breast
# NCI/ADR-RES ovarian = system: NCI/ADR-RES ovarian
Structure (SMILES),growth (SR leukemia),growth (RPMI-8226 leukemia),growth (OVCAR-8 ovarian),growth (OVCAR-5 ovarian),growth (OVCAR-4 ovarian),growth (SK-OV-3 ovarian),growth (IGROV1 ovarian),growth (OVCAR-3 ovarian),growth (HS 578T breast),growth (NCI/ADR-RES ovarian)
CC(=O)CC/C=C(\C)[C@H](O)[C@H](C)C(=O)O[C@H]1C[C@H](C)C=C2C=C[C@@]3(C)O[C@@H](O)CC(=O)[C@]3(C)[C@H]21,0.335% (active),-18.5% (active),-14.7% (active),-10% (active),-21.9% (active),-25.5% (active),-17.7% (active),-46.4% (active),-10.1% (active),0.0427% (active)
CCc1cccc(C)c1NC(=O)c1sc2nc3c(cc2c1N)CCCCC3,14.4%,12.2%,28.9%,45%,63.9%,36.9%,46.5%,3.96% (active),36%,14.2%
O=c1nc(N2CCOCC2)oc2c(-c3cccc4ccccc34)cccc12,72.9%,96.1%,85.2%,89.2%,97.1%,90%,75.4%,85.8%,83.8%,83.7%
C#CC(=O)/C=C/CCCCCCC#CC(=O)CCC(=O)C#CCCCCCC/C=C/C(=O)C#C,-34.8% (active),-31.6% (active),8.53% (active),57.7%,23.5%,91.8%,-39.5% (active),7.03% (active),47%,11%
Cc1c(C(C)(C)C)cc(C(C)(C)C)c2c1CN(C)CO2,103%,110%,105%,110%,105%,102%,114%,102%,105%,99.5%
Cc1ccc2oc(=O)cc(C3C(C#N)=C(N)Oc4c3ccc3ccccc43)c2c1 (stereo not given),27.6%,70.2%,85.8%,99.3%,87.8%,88.1%,75.6%,75.6%,85.5%,62.9%
CCCCC(=O)Nc1nc2ccc(SCCC)cc2s1,6.63% (active),15.7%,56.7%,69%,81.1%,66%,54.2%,22.8%,48.9%,13%
CCc1ccc(C2=C/C(=C/c3ccc(Cl)cc3)C(=O)N2CCc2ccc(S(N)(=O)=O)cc2)cc1,6.7% (active),18.9%,21.5%,47.2%,32.1%,46%,27.7%,23.6%,62.6%,51.8%
O=C(C[n+]1ccccc1Cl)c1ccc2c(c1)CCCC2,59.8%,90.3%,102%,102%,83.6%,99.7%,107%,93.6%,111%,109%
CC1CCC(C(C)C)C(NN)C1 (stereo not given),103%,104%,92.8%,107%,111%,91.8%,109%,113%,102%,106%
CCN(CC)CCC(C(=O)O)(c1ccccc1)c1ccccc1,95.7%,104%,113%,106%,102%,92%,102%,110%,95.3%,97.8%
Nc1nc(Cl)c2c(C(F)(F)F)cn(CC3CCNCC3)c2n1,-38.7% (active),83.7%,-16.3% (active),110%,101%,107%,-62.8% (active),94.7%,88.7%,109%
COc1cc(/C=C\c2cc(/C=C\c3ccc(O)c(OC)c3)n(C(=O)CNc3ccccc3OC)n2)ccc1O,2.38% (active),80.1%,84.6%,102%,84.2%,83.8%,90.5%,59.7%,49.8%,54.4%
